The whole screen tested about 13,000 compounds, of which about 3,200 (25%) showed an effect of 50% or more. Some of the results follow.
What follows are molecules tested on P. falciparum stage V gametocytes. Conditions: 48 h, 5 µM; inhibitor.
Design: BacTiter-Glo ATP luminescence viability of purified stage V gametocytes in 384-well plates, per cent inhibition versus DMSO

Compound	% Inhibition
COc1ccc(CN(C)CCCCc2ccc(NC(=O)COc3cccc4sc5ccccc5c(=O)c34)cc2)cc1OC [TCMDC-131960]	103.7%
N#Cc1ccc(N2CCN(Cc3ccc(-c4cccc(-c5nc6ccccc6[nH]5)c4)cc3)CC2)nc1.O=C(O)C(F)(F)F [TCMDC-133918]	6.117%
Cc1cc(-c2cccc3c(C(=O)N4CCc5cc6nccc(N7CCN8CCC[C@H]8C7)c6cc54)cccc23)cc(C)n1 [TCMDC-139793]	31.07%
CC(C)OC(=O)c1ccc(NC(=O)N[C@@H](Cc2ccc(O)cc2)C(=O)NC2CC3CCC(C2)N3Cc2ccccc2)cc1 (stereo partly shown) [TCMDC-136164]	71.31%
O=C(NCCN1CCCC1)c1cccc(-c2ccc(-c3nc4ccc(C(F)(F)F)cc4[nH]3)cc2)c1 [TCMDC-132322]	-42.59%
COc1ccc2nccc([C@@H](O)CN3CCC(NCc4cc5cccc6c5n(c4=O)CCC6)CC3)c2c1 [TCMDC-140735]	-18.38%
COc1cc(F)c2ncc(Cl)c(CCN3CCC(NCc4ccc5c(n4)NC(=O)CO5)CC3)c2c1 [TCMDC-135621]	-16.17%
O=c1[nH]c(NCCCNCc2cc3c(Cl)cc(Cl)cc3[nH]2)nc2ccsc12 [TCMDC-139925]	-0.4742%
NC1CCN(Cc2cccc(-c3ccc(-c4nc5ccccc5[nH]4)cc3)c2)C1 (stereo not shown) [TCMDC-133846]	28.29%
FC(F)(F)c1cccc(CNCC2CCN(CC3CCCCC3)CC2)c1 [TCMDC-141677]	-8.545%
O=C(N[C@H]1CCN(Cc2ccc(OCCCN3CCCCC3)cc2)C1)c1ccc2ccccc2c1 [TCMDC-141775]	63.18%
CCC[C@@H]([C@@H](CC1CCCCC1)C(=O)N[C@@H](CCCCNS(C)(=O)=O)C(=O)Nc1nccs1)N(O)C=O [TCMDC-138143]	41.43%
O=C(C=Cc1ccc(Cl)c(Cl)c1)NCCCCCN1CCC(CCNC(=O)c2ccc3c(c2)OCO3)CC1 [TCMDC-139568]	96.26%
CN(C)CCC1CCN(CCS(=O)(=O)c2cccc(Nc3ncc(-c4cccc(F)c4)cn3)c2)CC1 [TCMDC-134374]	1.071%
FC(F)(F)c1cccc(CNCCCCCNCc2ccc(Cl)cc2)c1 [TCMDC-140403]	31.4%
O=C(NC1CCCCCC1)C1CCCN(C(=O)c2ccc(O)c(-c3ccc(Cl)c(Cl)c3)c2)C1 (stereo not drawn) [TCMDC-140888]	23.53%
CN1CCCN(Cc2cccc(-c3cccc(NC(=O)c4cccc(C#N)c4)c3)c2)CC1 [TCMDC-132661]	20.56%
CCCCCN1CCCCC(NS(=O)(=O)c2ccc(C(=O)Nc3cccc(C(F)(F)F)c3)cc2)C1 (stereo not shown) [TCMDC-132778]	-0.2647%
COc1ccc(-c2nonc2NC(=O)c2cccc(Cl)c2)cc1OC [TCMDC-125401]	22.75%
CN(C)C(=O)c1ccc(CN(Cc2cccc(OC(C)(C)C)c2)Cc2ccc3c(c2)OCCO3)cc1 [TCMDC-136614]	66.69%
CSc1ccc(CN2CCC(CNC(=O)c3cc(-c4ccccc4F)cs3)C2)cc1.O=C(O)C(F)(F)F (stereo not shown) [TCMDC-134460]	78.38%
Cc1cnc(C(=O)Nc2cccc(-c3ccc(-c4nc5ccc(F)cc5[nH]4)cc3)c2)cn1 [TCMDC-137029]	23.15%
CCOC(=O)c1c[nH]c2c(sc3cc(OC)ccc32)c1=O [TCMDC-137190]	2.888%
CN(CCC(O)c1ccc(Cl)c(Cl)c1)CC1CC1C(=O)c1ccccc1 (stereo not drawn) [TCMDC-136791]	31.08%

Compound	% Inhibition
O=C1NC(c2ccc(N3CCCCCC3)cc2)Nc2ccccc21 (stereo not shown) [TCMDC-125058]	38.08%
C/C=C/COc1ccc2ccccc2c1CNCCCCCCCCNCc1c(OC/C=C/C)ccc2ccccc12 [TCMDC-137844]	118.6%
CN(C(=O)NCCc1ccccc1)C1CCN(CCCCCNC(=O)/C=C/c2ccc(Cl)c(Cl)c2)CC1 [TCMDC-139523]	-13.13%
Oc1ccc(CCNc2nc(NCc3ccccc3-c3ccccc3)nc(N3CCCNCC3)n2)cc1 [TCMDC-133386]	28.34%
COc1cc(CCOc2c(C)nc(N)nc2N)cc(OC)c1OC [TCMDC-131360]	-25.98%
CS(=O)(=O)c1ccc(-c2nc(NCC3CCCCC3)cc(C(F)(F)F)n2)cc1 [TCMDC-138597]	3.227%
COc1cc(Cc2cnc(N)nc2N)cc(OC)c1OCCCCC(=O)O [TCMDC-137352]	14.26%
CCc1ccccc1OCCCON1C(N)=NC(N)=NC1(C)C [TCMDC-131305]	3.059%
CCC(C)OC(=O)C1=C(C)NC2=C(C(=O)CC(c3ccc(OC)c(OC)c3)C2)C1c1cccc(O)c1 (stereo not shown) [TCMDC-125634]	29.96%
COCc1cc(C)nc2sc(C(=O)Nc3cc(C(C)(C)C)ccc3O)c(N)c12 [TCMDC-125131]	1.168%
COc1ccc(N(C)Cc2cnc3nc(N)nc(N)c3n2)cc1 [TCMDC-137682]	5.189%
O=C(c1cc(-c2cccs2)[nH]n1)N1CCN(S(=O)(=O)c2ccc(Cl)cc2)CC1 [TCMDC-124702]	54.51%
COc1ccc(C(C(=O)NC2CCN(C[C@H](O)c3ccnc4ccc(OC)cc34)CC2)N2CCN(c3ccc([N+](=O)[O-])cc3)CC2)cc1 (stereo partly drawn) [TCMDC-140992]	-4.461%
CC[C@H]1CN2CC[C@H]1C[C@H]2[C@H](O)c1cc(-c2ccccc2C(F)(F)F)nc2ccc(OC)cc12 [TCMDC-141198]	-3.019%
O=C(Nc1ccc(OC2CCN(Cc3ccccc3)C2)c(Cl)c1)c1cccs1 (stereo not drawn) [TCMDC-133970]	30.53%
CCN(CC)CCOc1ccc(C(O)(C#CC(O)(c2ccc(Br)cc2)c2ccc(OCCN(CC)CC)cc2)c2ccc(Br)cc2)cc1 (stereo not shown) [TCMDC-137199]	112.4%
CCOc1ccc(NC(=O)c2cccc(CN3CCCN(Cc4cccc(O)c4)CC3)c2)cc1 [TCMDC-135987]	-4.859%
COc1cc2cc(C(=O)Nc3ccccc3)c(N)nc2cc1OC [TCMDC-123992]	12.69%
C=C[C@H]1CN2CC[C@H]1C[C@@H]2[C@@H](O)c1ccnc2ccccc12 [TCMDC-123933]	7.627%
N#Cc1ccc(-c2ccc(C(=O)NCCCCN3CCC(c4cc(Br)c5c(c4OCC(N)=O)CCCC5)CC3)cc2)cc1 [TCMDC-135263]	-29.4%
O=[N+]([O-])c1ccc2c(-c3ccccc3)c(-c3ccccc3)n(O)c2c1 [TCMDC-137050]	9.077%
CCCCCCN1CCCN(Cc2ccc(C(=O)Nc3ccc(F)c(F)c3)cc2)CC1 [TCMDC-136392]	-27.76%
c1cc(C2=NC3CCCCC3N2)ccc1OCCCCCOc1ccc(C2=NC3CCCCC3N2)cc1 (stereo not drawn) [TCMDC-137802]	132.6%
Cc1[nH]c(C)c(-c2ccc(OCCCc3ccccn3)cc2)c(=O)c1Br [TCMDC-135795]	65.53%

Compound	% Inhibition
COc1ccc(OCC(=O)Nc2nc(-c3ccc(OC)cc3)c(C)s2)cc1 [TCMDC-124330]	22.09%
CC(C)NCC(O)Cn1c2ccc(Br)cc2c2cc(Br)ccc21 (stereo not shown) [TCMDC-124100]	43.74%
O=C(Nc1cccc(Oc2ccccc2)c1)N[C@H]1CCN(Cc2ccc(OCCCN3CCCCC3)cc2)C1 [TCMDC-141785]	106.3%
O=C(Cc1cccs1)NCC(c1ccccc1Cl)c1c[nH]c2ccccc12 (stereo not shown) [TCMDC-125062]	59.09%
CCN(CC)CCN(CCN(CC)CC)c1ccc(-c2nc3cc(Cl)c(Cl)cc3[nH]2)cc1 [TCMDC-139329]	70.38%
Cc1ccoc1C(=O)Nc1cccc(-c2cccc(-c3nc4ccc(C(F)(F)F)cc4[nH]3)c2)c1 [TCMDC-136835]	10.66%
COc1cc(NC(=O)c2ccc3c(=O)n(Cc4ccccc4)c(=S)[nH]c3c2)cc(OC)c1OC [TCMDC-123804]	26.78%
Cc1cccc2[nH]c(-c3ccc(-c4ccc(CNCCN5CCNCC5)cc4)s3)nc12 [TCMDC-132870]	77.87%
Cc1cc(Nc2ccncc2)n2nc(C)c(-c3ccc(Cl)cc3)c2n1 [TCMDC-124478]	102.4%
Cc1cc(-c2cccc3c(C(=O)N4CCc5cc6nccc(N7CCCN(C)CC7)c6cc54)cccc23)cc(C)n1 [TCMDC-140244]	100.8%
CC[C@H](C)CNC(=O)c1cncc(-c2ccc(CNCCOc3ccccc3)cc2)c1 [TCMDC-134239]	-0.3321%
COc1ccc2nccc([C@@H](O)CN3CCC(NC(=O)/C=C/c4ccc(Cl)c(C(F)(F)F)c4)CC3)c2c1 [TCMDC-141110]	-13.82%
NOCCCCOc1ccc(Br)cc1 [TCMDC-131760]	15.82%
CC(C)c1ccc(C(NC(=O)C2CCCCC2)c2ccc3cccnc3c2O)cc1 (stereo not shown) [TCMDC-125560]	15.44%
CCNC(=O)N1CCc2ccc(Oc3nc(NCc4ccccc4OC)ncc3C)cc2CC1 [TCMDC-133414]	17.56%
CCCCOc1ccc(CNCCCCCCNCc2ccc(OCCCC)c3ccccc23)c2ccccc12 [TCMDC-137281]	121.9%
O=C(/C=C/c1ccc(-c2nc3cc(F)c(F)cc3[nH]2)cc1)NCc1ccc(Cl)c(Cl)c1 [TCMDC-140462]	80.74%
O=S(=O)(Nc1cccc(CCN2CCC(N3CCCCC3)CC2)c1)c1ccc2c(c1)OCCO2 [TCMDC-134067]	55.86%
COc1cccc(C2CCN(CCN3CCC(NC(=O)c4ccc(-c5ccc(Cl)cc5)cc4)CC3)CC2)c1 [TCMDC-138833]	-13.87%
O=S(=O)(NCCN1CCCC1)c1ccc(-c2ccc(CNC3Cc4ccccc4C3)cc2)s1 [TCMDC-132234]	69.5%
COc1ccc2ncc(F)c([C@@H](O)CN3CCC(NCc4ccc5c(c4)NCCS5)CC3)c2n1 [TCMDC-135765]	82.34%
Cc1ccoc1C(=O)Nc1ccc(-c2cccc(-c3nc4c(C)cccc4[nH]3)c2)cc1 [TCMDC-136837]	-21.37%

From article PMC4552634, “A New Set of Chemical Starting Points with Plasmodium falciparum Transmission-Blocking Potential for Antimalarial Drug Discovery” (PLoS ONE, 2015)
